Screens from PubChem BioAssay.
Sampled rows, rich in hits. Any-hit rate of the full collection: about 21%.
Shiga toxin inh – Shiga toxin inhibition; Vero cells, Shiga toxin protein synthesis inhibition reporter; inhibition, % at 38.7 µM; 290,000 compounds, 9.2% hits; in the data active means inhibition mostly above about 28%, no sharp cut-off; inactive means mostly below about 43%; further: 0% is about no effect
HCV inhibitor – HCV inhibition | Potency, µM (titrated, usually from 41.8 µM), without a hit: top-dose activity change, negative = inhibition, hits mostly inhibitors | AID 651820 | 340,000 compounds, 3.4% hits | Huh7.5.1 HCVcc-Cre infection, luciferase reporter, 44 h; further: potency means the concentration at half of the fitted maximal effect; on the % scale 0 is the no-effect control and ±100 the full control effect
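HCVcc-Cre virus at an moi near 0.5 was added right after compound to cells cultured 4 h from seeding (1,000 cells/well). Luciferase activity was determined 44 h later, 15 min after substrate addition at RT.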
Pf growth 48h – P. falciparum growth inhibition at 48 hours (one generation) | P. falciparum luciferase growth in erythrocytes, 48 h | Potency, µM (series often up to 28.7 µM), for inactives: at the highest dose activity change, negative = inhibition, actives largely listed as inhibitors | 310,000 compounds, 5.9% hits | AID 504832; further: potency means the concentration at half of the fitted maximal effect; on the % scale 0 is the no-effect control and ±100 the full control effect
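In quantitative HTS format, infected erythrocytes bearing luciferase-reporter parasites were treated for a single generation at 37 C. Luminescence after adding detection reagent served as the growth measure.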
Pf growth 96h – inhibits malaria parasite growth, 96 h; P. falciparum luciferase reporter growth, 96 h; Potency, µM (highest dose often 28.7 µM), inactives show top-dose activity change, negative = inhibition, hits mostly inhibitors; 320,000 compounds, 6.9% hits; AID 504834; further: potency means the concentration at half of the fitted maximal effect; on the % scale 0 is the no-effect control and ±100 the full control effect
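Compounds incubated with erythrocytes infected by luciferase-expressing P. falciparum (2% hematocrit, 0.05% parasitemia final) for 96 hours, 37 C in 5% CO2. Growth inhibition scored as decreased luciferase luminescence.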
AMA1 RON2 block – inhibitors of Plasmodium falciparum AMA1-RON2 interaction. AlphaScreen AMA1-biotinylated RON2 peptide binding. Potency, µM (top dose mostly 58.2 µM), for the others: at the top dose activity change, negative = inhibition, hits mostly inhibitors. 360,000 compounds, 0.2% hits;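 further: potency means the concentration at half of the fitted maximal effect; 0% = vehicle wells and -100% = peptide control; nearly all actives have a fitted effect of over 45% in size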
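AMA1 (3D7) with his tag at 25 nM final met compounds first, then biotinylated RON2 peptide at 25 nM; detection used donor plus acceptor beads, 10 µg/mL apiece, read by AlphaScreen after 30 min at room temperature.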
CHX counter – counter-screen hit for Shiga toxin inhibitors, cycloheximide. max response, %. cell reporter, cycloheximide protein synthesis inhibition counterscreen. 300,000 compounds, 12% hits; in the data active means max response mostly above about 13%, no sharp cut-off; inactive means mostly below about 14%; further: read at 38.3 µM for the half of the compounds with a filed dose; 0% is about no effect
Active calls of the source: *; i = inactive; u = inconclusive; x = no result given; [ ] = another dose, or the depositor's remark. Unless noted, the call rests on the fitted dose curve; in most records, active means well fitted curve in the direction sought with a large enough effect; inconclusive means small, poorly fitted or top-dose-only effect, or another doubt; inactive means no such curve, though single readings can be large; an effect the other way counts as inactive or inconclusive.

SMILES | Shiga toxin inh | HCV inhibitor | Pf growth 48h | Pf growth 96h | AMA1 RON2 block | CHX counter
COc1cc(Cl)ccc1OCc1cc(C(=O)N(C)Cc2nnc(C)o2)no1 | 17 | 1% | 22% | -25% | 1% | 35*
COc1cccc(OC)c1C(=O)Nc1nnc(-c2ccc(F)cc2)s1 | 30* | -9% | 0% | u | -1% | 10*
Cc1cc(C)cc(C(=O)Nc2cccnc2Cl)c1 | -5 | -6% | 17% | -6% | 5% | -4
COc1cccc(N2CCN(C(=O)c3ccc(OC)c(S(=O)(=O)NC4CC4)c3)CC2)c1 | x | x | x | x | -3% | x
CCOC(=O)Nc1ccc2nc3n(c(=O)c2c1)CCCCC3 | 45* | -24% | 34% | 0% | -6% | 31*
COCCN=C1Sc2nc3ccc(C)cc3cc2CN1Cc1cccs1 | 36* | -24% | 0% | u | 37% | 12*
Cc1ccc(C(=O)CSc2nnc(-c3ccncc3)n2C)cc1 | -8 | 2% | -3% | u | -3% | -1
O=c1c2ccccc2nc(/C=C/c2cc(Br)ccc2O)n1CCO | x | 14µM* | x | x | 8% | x
CCOC(=O)c1c(NC(=O)COC)sc(C)c1C | -1 | u | -11% | u | 4% | 1
CCOc1ccc(NS(=O)(=O)c2ccc3[nH]cc(C(=O)NCCOC)c(=O)c3c2)cc1 | 92 | -1% | 249% | u | -2% | 22
O=C(COC(=O)c1ccccc1NC(=O)c1ccco1)NC1CC1 | -3 | u | 15% | -3% | -4% | 6
O=C(OC1CC2CC1[C@H]1CCCCN1C2=O)N1CCC(c2ccccc2)CC1 (stereo partly specified) | x | x | x | x | -1% | x
CC1CCN(CCCNC(=O)c2coc3nc4ccccc4nc23)CC1 | -4 | 27% | u | 38% | 11% | 2
O=c1cc(-c2cccs2)oc2ccc(Cl)cc12 | 59* | -6% | 149% | 0% | -3% | 37*
CCC(c1nnnn1CCOC)N(Cc1cc2cc(C)c(C)cc2[nH]c1=O)CC1CCCO1 (stereo unspecified) | -23 | 10% | x | 15µM* | 0% | -4
Cc1c(OC(C)C(=O)NCCCn2ccnc2)ccc2c3c(c(=O)oc12)CCC3 (stereo unspecified) | -5 | u | 12µM* | 12µM* | -12% | -2
COc1ccccc1NC(=O)Nc1ccc2c(c1)OCCO2 | 122* | -3% | 56% | 4% | u | 24*
O=C(CCOc1ccccc1)Nc1ccc(Br)cc1 | 57* | 0% | 0% | u | 2% | 38*
CC(=O)c1ccc(NC(=O)CSc2nnc(-c3ccoc3C)n2Cc2ccccc2)cc1 | 31* | u | -12% | 19% | 9% | 24*
O=C(Nc1ccccc1)C(=O)c1cn(CC(=O)N2CCCCC2)c2ccccc12 | 24 | -29% | -20% | 10µM* | 0% | 14
CCC(C)CNC(=O)c1cccc(OC2CCN(CC(C)(C)C)CC2)c1 (stereo unspecified) | x | u | x | x | -1% | x
CN(c1nccc(=O)[nH]1)C1CCN(c2nc3ccccc3n2Cc2ccc(F)cc2)CC1 | x | x | u | -10% | x | x
COc1ccc(OCC(=O)Nc2c(C(=O)N3CCN(C)CC3)oc3ccccc23)cc1 | -13 | -10% | -9% | 9.3µM* | -10% | -1
Cc1sc2nc(CN3CCCC3)nc(N3CCN(S(=O)(=O)c4cccc(F)c4)CC3)c2c1C | x | u | 8.3µM* | 9.3µM* | 23% | x
CCCCn1c(N)c(N(CC(C)C)C(=O)c2ccc(S(=O)(=O)N3CCC(C)CC3)cc2)c(=O)[nH]c1=O | x | -6% | u | u | 17% | x
SMILES | Shiga toxin inh | HCV inhibitor | Pf growth 48h | Pf growth 96h | AMA1 RON2 block | CHX counter
CN=CC1=C(O)c2ccccc2C1=O | 76* | 2% | 30% | -20% | 0% | 41*
FC(F)(F)c1cc(-c2ccccc2)nc(NCC2CCCO2)n1 (stereo unspecified) | -17 | u | 3% | 48% | 31% | -5
Cc1ccc(OCCCC(=O)Nc2nc3ccccc3[nH]2)cc1 | 5 | -14% | 8% | u | 24% | 6
Cc1ccc(/C=N\NC(=O)/C(=C\Nc2nccc(C)n2)NC(=O)c2ccccc2)cc1 | 3 | u | 76% | 4% | -8% | 1
CC(C)(C)NC(=O)CN(C(=O)c1snc(C(=O)NC2CCCCC2)c1N)c1ccccc1F | 17 | u | 12µM* | 6% | 7% | -2
CCOC(=O)c1cnn(-c2ncnc3c2oc2ccccc23)c1N | 68 | 10% | 100% | 30% | 23% | 16*
CC(=O)c1cccc(NC(=O)CCC2CCCC2)c1 | i | -11% | 56% | 0% | 24% | 25*
COc1ccc(C(C)(C)C)cc1NC(=O)c1ccoc1C | 15 | u | 12µM* | 12µM* | -7% | 0
Cc1c(CCOC(=O)c2ccc(Cl)cc2Cl)sc[n+]1CC(=O)c1ccccc1 | x | 13µM* | x | x | -10% | x
Cc1ccc(C)c(OCc2nc3ccccc3[nH]2)c1 | 88* | u | i | 351% | -6% | 43*
O=C(O)CCC(=O)N1N=C(c2ccccc2)CC1c1ccc2nccnc2c1 (stereo unspecified) | -7 | 11% | 18% | 71% | 26% | 7
O=C(O)c1ccc2c(c1)C(=O)N([C@H](Cc1ccc(O)cc1)C(=O)O)C2=O | -6 | x | u | u | x | 0
CC(C)NCc1nnc(-c2ccc(Cl)cc2)o1 | 32 | 2% | 19% | 12% | 35% | 20*
COc1ccc(NC(=O)c2cccc(N3C(=O)C4C5C=CC(C5)C4C3=O)c2)cc1 (stereo unspecified) | -2 | x | -6% | 17% | 7% | 12
CC(NC(=O)c1c(N)[nH]c(C(=O)c2ccccc2)c1-c1ccccc1Br)c1cccc2ccccc12 (stereo unspecified) | x | x | x | x | 63% | x
N#Cc1ccccc1OCC(=O)Nc1cccc(S(=O)(=O)N2CCCCCC2)c1 | x | u | 13µM* | u | -7% | x
C=C1[C@@H](C)C2[C@H](Cc3ccccc3)NC(=O)[C@]23OC(=O)CC[C@H](O)CCC[C@H](C)C/C=C/[C@H]3[C@@H]1O (stereo partly specified) | -2 | x | 0.93µM* | 0.37µM* | x | -4
C=CCNC(=S)NNC(=O)COc1ccc2cc(Br)ccc2c1 | 101* | -16% | 68% | u | 26% | 44*
O=C(CSc1ccccc1C(=O)O)c1ccccc1 | 21 | 19% | 51% | 28% | -2% | 7
O=C(Nc1sccc1C(=O)N1CCOCC1)c1cccnc1 | 7 | 3% | 36% | 3.3µM* | -1% | -1
COc1ncccc1C(=O)NC1CCCc2c1cnn2-c1cc(C)cc(C)c1 (stereo unspecified) | 19 | -21% | -15% | 12% | -5% | -1
